The results in this text go back to ChEMBL document CHEMBL3988442, “University of Dundee, Small-Polar-MMV Screening Library” (2021).

Assay [1] addresses T1, Aspartate--tRNA(Asp/Asn) ligase (Mycobacterium tuberculosis (strain ATCC 25618 / H37Rv)) (UniProt P9WFW3).
T1 sequence (whole entry): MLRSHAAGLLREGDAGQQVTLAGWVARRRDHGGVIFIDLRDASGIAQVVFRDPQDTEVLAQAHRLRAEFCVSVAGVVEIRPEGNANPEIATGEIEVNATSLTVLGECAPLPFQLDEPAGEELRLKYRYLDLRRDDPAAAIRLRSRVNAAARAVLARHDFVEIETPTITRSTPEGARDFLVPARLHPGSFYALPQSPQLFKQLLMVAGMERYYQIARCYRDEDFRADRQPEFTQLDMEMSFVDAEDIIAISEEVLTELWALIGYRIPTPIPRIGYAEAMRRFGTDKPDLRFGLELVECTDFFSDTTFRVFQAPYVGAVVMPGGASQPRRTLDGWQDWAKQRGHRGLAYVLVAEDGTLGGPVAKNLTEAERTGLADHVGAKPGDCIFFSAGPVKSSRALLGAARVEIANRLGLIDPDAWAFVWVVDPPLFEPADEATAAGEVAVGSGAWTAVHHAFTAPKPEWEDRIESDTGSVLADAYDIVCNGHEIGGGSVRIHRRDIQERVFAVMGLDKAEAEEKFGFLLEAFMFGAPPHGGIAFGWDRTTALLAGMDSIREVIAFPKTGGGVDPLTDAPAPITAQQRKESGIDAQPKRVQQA
As to the kind of experiment: Assay for Asp RNA synthetase-1 from Mycobacterium tuberculosis. Format: functional. On the set-up: scale not given: direction of the effect not stated beside the values. The settings on record: 30 µM.

The target of assay [2] is Shiga toxin 2 (Escherichia coli O157:H7) (UniProt P09385+P09386). Kind of assay: E. coli 0.157:H7 Shiga Toxin SOP - stx2 screening assay. The settings on record: 30 µM. On the set-up: scale not given: direction of the effect not stated beside the values. The format is functional.

Turning to `CCNC(=O)N1CCCCC1CCNS(C)(=O)=O` (stereo unspecified), the results for the Percent Effect in assay [1] and in assay [2] were -3.62% and 4.69%, respectively.

For `Cc1c(C(=O)N2CCCC2c2cnn(C)c2)nnn1-c1ccccc1` (stereo unspecified), the Percent Effect is -1.92% in assay [1] and -11.8% in assay [2].

Turning to `Cc1cc(C)c2c(OCC(=O)NC(C)C)nn(C)c2n1`, the Percent Effect in assay [1] was -1.15%; in assay [2], -0.409%.

For the compound `Cc1ccccc1C(=O)CN1C(=O)c2ccccc2CS1(=O)=O`, the Percent Effect in assay [1] is 0.881%; in assay [2], -11.1%.

With `Nc1nc(C2CCN(C(=O)c3cncs3)CC2)cs1`, the Percent Effect in assay [1] was -0.134%; in assay [2] it was -3.12%.

For the compound `Cc1cc(C2CCCN(CCc3ccccn3)C2)n[nH]1` (stereo unspecified), the results for the Percent Effect in assay [1] and in assay [2] were -5.34% and -1.21%, respectively.

With `CCc1ccc(C(=O)NC2CCN(c3cnn(C)c3)C2=O)o1` (stereo unspecified), the values for the Percent Effect in assay [1] and in assay [2] were 3.57% and -7.19%, respectively.

For `O=C(c1cc(=O)[nH]c(=O)[nH]1)N1CCCCC1c1nc2cc(F)ccc2[nH]1` (stereo unspecified), the Percent Effect was -0.139% in assay [1] and 9.59% in assay [2].

On to `N#Cc1ccccc1C(=O)N1C[C@H](CO)C[C@H](CN2CCCC2)C1`, for which the results for the Percent Effect in assay [1] and in assay [2] were -4.69% and 0.715%, respectively.

For the compound `Cc1nc(C)c(C(=O)NCCNC(=O)Cc2ccccc2)s1`, the Percent Effect in assay [1] is -1.6%; in assay [2] it was 11.1%.

Regarding `CC(C)c1n[nH]c(C(=O)Nc2ccnn2C(C)C)c1Br`, the Percent Effect was -9.11% in assay [1] and -15.3% in assay [2].

For `Cc1cc(C)n(CC2CCCN2CC(=O)NC2CCOCC2)n1` (stereo unspecified), the Percent Effect is -3.04% in assay [1] and -26.7% in assay [2].

As for `CCOC(=O)C1CCN(Cc2csc(C(C)(C)C)n2)CC1`, the Percent Effect in assay [1] is -9.34%; in assay [2], -1.05%.

As for `Cc1nc(N2CCN(C(=O)C3CC3)CC2)c2c(n1)c(C)nn2C`, the Percent Effect is -2.18% in assay [1] and -35.4% in assay [2].

With `CS(=O)(=O)NCc1cc2n(n1)CCCN(Cc1nc3ccccc3[nH]1)C2`, the figures for the Percent Effect in assay [1] and in assay [2] were -3.96% and 22.6%, respectively.

Regarding `Cc1cc(O)nc(C2CCCN(Cc3ccncc3)C2)n1` (stereo unspecified), the Percent Effect came out at 1.35% in assay [1] and 11.8% in assay [2].

On to `COc1cccc(CN2CCC(c3cc(O)nc(C)n3)C2)c1` (stereo unspecified), for which the Percent Effect in assay [1] was -3.62%; in assay [2], -14.1%.

As for `CCn1cc(N2Cc3nc(N)ncc3C2=O)cn1`, the Percent Effect in assay [1] was -7.32%; in assay [2], -36.6%.

For `Cc1cnn(CCNCc2csc(-c3ccc(F)cc3)n2)c1`, the figures for the Percent Effect in assay [1] and in assay [2] were -1.03% and 13.4%, respectively.

Turning to `CNC(=O)C(C)(C)NC(=O)c1cc(OCC2CCC2)cc(C(=O)OC)c1`, the Percent Effect came to 9.31% in assay [1] and 7.4% in assay [2].

In the case of `CCc1nccn1C1CCCN(C(=O)c2ccc3[nH]cnc3c2)C1` (stereo unspecified), the Percent Effect in assay [1] was found to be 0.869%; in assay [2], 11.5%.

Consider `CN1CCC(NC(=O)NCc2csc(Br)c2)CC1`, for which the Percent Effect in assay [1] worked out at 6.12%; in assay [2], 6.77%.

With `CC(=O)N1CCNCC1c1cccc(C(=O)N(C)C)c1` (stereo unspecified), the values for the Percent Effect in assay [1] and in assay [2] were -4.15% and 8.72%, respectively.

For the compound `O=C(C1CCOCC1)N1C[C@@H]2[C@@H](C1)OCC(=O)N2CC1CC1`, the Percent Effect was 3.77% in assay [1] and -0.921% in assay [2].

Regarding `CN(C)CC(=O)N1CCOCC2(C1)CN(c1ccccc1)C(=O)CO2` (stereo unspecified), the Percent Effect in assay [1] is 3.93%; in assay [2], -23.2%.

In the case of `CN1CC[C@H](c2ccccc2)[C@@H]2[C@H]1CCCCN2C(=O)c1cnccn1`, the values for the Percent Effect in assay [1] and in assay [2] were -3.68% and 3.52%, respectively.

`Cc1cc(C)c(CNC(=O)NCC(O)COc2ccccc2)c(=O)[nH]1` (stereo unspecified): the Percent Effect in assay [1] came out at 4.61%; in assay [2], 27.6%.

`O=C(NCc1cc[nH]n1)NCC(O)COc1cccc(F)c1` (stereo unspecified): the Percent Effect is 1.72% in assay [1] and -40% in assay [2].

Regarding `COc1ccc(F)cc1S(=O)(=O)NCC(c1cccn1C)N(C)C` (stereo unspecified), the Percent Effect in assay [1] is -5.43%; in assay [2], 9.89%.

Regarding `CC(C)Oc1ncc(C(=O)N2CCC(NC(=O)C3CC3)CC2)cc1Cl`, the results for the Percent Effect in assay [1] and in assay [2] were -4.56% and -46.9%, respectively.

For the compound `COC(=O)C(c1cc(F)ccc1F)N(C)C(=O)c1ccnc(C)n1` (stereo unspecified), the Percent Effect in assay [1] was -0.393%; in assay [2] it was -2.56%.

On to `Cc1cc(NC(=O)CN2CCCC2c2noc(C3CC3)n2)no1` (stereo unspecified), for which the Percent Effect in assay [1] is 0.92%; in assay [2], -26.9%.

As to `Cc1ccccc1NS(=O)(=O)c1cc2c(c(C(=O)O)c1)OCCO2`, the results for the Percent Effect in assay [1] and in assay [2] were -0.815% and 29.1%, respectively.

Regarding `COc1ccccc1CN(C)C(=O)c1cc(CN2CCC(O)CC2)on1`, the Percent Effect in assay [1] was 3.59%; in assay [2] it was -16.2%.

With `O=C(Cn1ccc2sccc2c1=O)NCc1ccc2c(c1)OCO2`, the Percent Effect in assay [1] was 0.0437%; in assay [2], -8.21%.

Regarding `C[C@@H]1CN(C(=O)NC2CC2)C[C@]12CCN(c1ccsc1)C2=O`, the Percent Effect in assay [1] was 2.34%; in assay [2] it was -3.08%.

For `Cc1nc(COc2cccc(C#N)c2)no1`, the Percent Effect is -0.618% in assay [1] and 0.222% in assay [2].

Turning to `Cc1[nH]nc(CCC(=O)N2CCCC(OCc3cccnc3)C2)c1C` (stereo unspecified), the Percent Effect in assay [1] is -6.25%; in assay [2], 20%.

As for `Cc1ccc2c(c1)CN(C(=O)C1CCCCC1)C(CN(C)C)CO2` (stereo unspecified), the Percent Effect in assay [1] was found to be 1.26%; in assay [2], 2.56%.

Regarding `COCCOc1ccccc1CNCc1c(C)nn(C)c1N(C)C`, the Percent Effect worked out at 2.62% in assay [1] and 23.1% in assay [2].

With `Cc1cccc(CN2C[C@@H]3CN(C(=O)[C@H]4CCCO4)C[C@@H]3C2=O)c1`, the Percent Effect is -6.69% in assay [1] and -9.8% in assay [2].

For `COc1ccccc1OCc1cc(C(=O)N2CC=CC2C(C)C)n[nH]1` (stereo unspecified), the Percent Effect in assay [1] is -0.752%; in assay [2], 15.8%.

Regarding `CCc1nc(CN2CCCN(C(=O)C(C)n3cncn3)CC2)cs1` (stereo unspecified), the Percent Effect in assay [1] is -3.06%; in assay [2], 9.04%.
